In PubChem BioAssay AID2013 (Sanford-Burnham Center for Chemical Genomics, 2009):
Among all 290,000 compounds or so, about 370 (0.13%) were called active.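 The calls were made as follows: active = spots per cell inhibited over 60%, with over 100 cells counted and total cytoplasm intensity under 500,000; inconclusive = wells with under 100 cells, flagged as likely toxic; inactive = the rest.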 For the sample, actives were picked, then their nearest neighbours and some compounds at random. Entries with a potency or affinity are not part of this list.

Biological target: G-protein coupled receptor 55 (Homo sapiens) (UniProt Q9Y2T6)
Sequence (Q9Y2T6 whole entry, looked up): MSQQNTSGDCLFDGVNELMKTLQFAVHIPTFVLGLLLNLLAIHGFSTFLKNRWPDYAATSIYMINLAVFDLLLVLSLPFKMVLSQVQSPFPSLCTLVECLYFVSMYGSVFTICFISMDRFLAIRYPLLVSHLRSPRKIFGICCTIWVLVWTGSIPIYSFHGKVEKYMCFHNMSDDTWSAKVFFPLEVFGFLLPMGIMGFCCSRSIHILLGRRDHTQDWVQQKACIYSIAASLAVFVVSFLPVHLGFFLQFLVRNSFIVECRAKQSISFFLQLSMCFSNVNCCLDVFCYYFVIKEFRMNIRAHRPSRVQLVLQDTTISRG
Assay: inhibition of LPI-stimulated GPR55 beta-arrestin translocation – imaging, U2OS, beta-arrestin-GFP, LPI agonist, primary screen (AID 2013);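 also: U2OS cells stably carrying GPR55 and arrestin-GFP stimulated by 5 µM LPI near EC80; imaged beta-arrestin-GFP aggregate spots per cell after agonist stimulation; plate controls were LPI-stimulated DMSO wells for no effect and DMSO wells without LPI for full effect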
Conditions: LPI antagonism, at 10 µM, active compounds read high

inhibition, active:
CC1(C(=O)N(Cc2ccccc2)Cc2ccccc2)CC1(Br)Br (stereo not drawn) 80.9%
N=C1SCC(=O)N1c1ncc(Cc2cccc(Cl)c2)s1 98.9%
COC(CNC(=O)c1ccc2c3c(onc13)-c1ccccc1C2=O)OC 99.4%
CN(C)CCCN(C(=O)CCc1ccccc1)c1nc2ccc(Cl)cc2s1 75.6%
Cc1cc(C2(c3ccc(O)c(C)c3)OC(=O)c3ccccc32)ccc1O 83.2%

inhibition, inactive:
OCCNc1ncnc2c1c(-c1ccccc1)c(-c1ccccc1)n2Cc1ccco1 -0.4%
CCN(CC)CCNC(=O)c1cc2c(s1)-c1ccccc1SC2 15.9%
O=C(N/N=C/c1cccc([N+](=O)[O-])c1)c1cc(-c2ccc3c4c(cccc24)CC3)n[nH]1 -4.6%
CC(c1ccc(F)cc1)n1cc(C(=O)NCc2ccccn2)nn1 (stereo not drawn) -1.6%
c1cc2c3c(cccc3c1)C(N1CCCCCC1)=N2 17.5%
COc1ccc(-c2nc(-c3cccc(C)c3)nc(Cl)c2C#N)cc1 5.9%
Cc1ccc(C)c(NC(=O)CN(C)C(=O)/C=C/c2ccco2)c1 -6.6%
O=C1/C(=C\c2ccc(O)c(O)c2)C(c2ccccc2)=NN1c1ccccc1 -3.8%
O=C(O)CSCC(=O)Nc1ccc(S(=O)(=O)N2CCCCC2)cc1 8.7%
O=C1CSC(c2cccc(Cl)c2Cl)N1c1ccccn1 (stereo not drawn) 13%
O=C(CSC1=NCCS1)Nc1cccc(F)c1 -2.2%
CCCCn1c(NC(=O)c2ccccc2)c(C#N)c2nc3ccccc3nc21 -12.6%
CCOC(=O)C(C)(C)N(Cc1cccc(C)c1)S(=O)(=O)c1cccc([N+](=O)[O-])c1 9.3%
CC(=O)C1=C(C)NC(SCC(=O)c2ccc(F)cc2)=C(C#N)C1c1ccco1 (stereo not drawn) 16.8%
O=C(O)CNS(=O)(=O)c1ccc2c(c1)C(=O)c1cc(S(=O)(=O)NCC(=O)O)ccc1-2 -7.8%
CCCCCCOC(=O)c1ccc(NC(=O)c2cc(OC)c(OC)c(OC)c2Br)cc1 -0.3%
CCCCNS(=O)(=O)c1cccc(S(=O)(=O)N2CCCC2)c1 11.2%
Cc1cc(NC(=O)CN(C)S(=O)(=O)c2cnc[nH]2)ccc1Br 0.7%
CCN(CC1COc2ccccc2O1)C(=S)Nc1ccc(F)cc1 (stereo not drawn) 8.3%
O=[N+]([O-])c1ccc(C2CNC(c3ccccc3)O2)cc1 (stereo not drawn) 7.3%
CCCCCCSc1nc(O)c(C2OC(=O)c3c2ccc(OC)c3OC)c(=O)n1CC (stereo not drawn) 2.6%
O=C(c1ccccc1)N(Cc1ccccc1)Cc1ccccc1 11.6%
CCn1c(SCc2nc3cc(OC)c(OC)cc3c(=O)[nH]2)nnc1-c1ccncc1 -12.8%
COc1ccc2oc(=O)c(C(=O)N3CCN(c4ccc(F)cc4)CC3)cc2c1 4.2%
O=C(CCCn1c(=O)[nH]c2ccccc2c1=O)N1CCN(c2ccccn2)CC1 3.9%
COc1ccc2cc(C(=O)C3CCCN(C(=O)c4cc5nc(C)cc(C)n5n4)C3)ccc2c1 (stereo not drawn) -6.7%
CC(=O)Nc1ccc(Nc2nc(C(F)(F)F)nc3c2nnn3Cc2ccccc2Cl)cc1 -4.9%
NCC(O)COCCC12CC3CC(CC(C3)C1)C2 (stereo not drawn) 5.8%
COC(=O)COc1ccc(S(=O)(=O)NCc2ccco2)cc1 10.1%
COc1ccc(S(=O)(=O)n2nc(OC(=O)c3c(-c4ccccc4Cl)noc3C)cc2N)cc1 -4.9%
CCOC(=O)c1c(C)[nH]c(C)c1S(=O)(=O)NCCN1CCN(c2cc(Cl)ccc2C)CC1 11.1%
Cc1[nH]nc2c1/C(=N/O)CC(c1ccccc1)C2 (stereo not drawn) -5.5%
CC(C)(C)N(Cc1cc2ccccc2[nH]c1=O)C(=O)c1cccc([N+](=O)[O-])c1 -1.2%
COc1ccc(NC(=O)CCCn2c(=O)[nH]c3ccccc3c2=O)cc1 27.9%
CCN1C(=O)N(CC)C(O)(c2ccccc2)C1(O)c1ccccc1 (stereo not drawn) 14.2%
CC(=O)N1CCN(c2nc(C)nc3sc4c(c23)CCC(C)C4)CC1 (stereo not drawn) 22.1%
CC(C)=CC(=O)OCc1csc(CC(=O)Nc2ccccc2C)n1 8.4%
C[N+]1=C(/C=C/Nc2ccccc2Cl)C(C)(C)c2ccccc21 0.9%
COc1ccc(Oc2c(-c3ccc(O)cc3O)n[nH]c2C)cc1 11%
COc1ccc(C(=O)NNC(=O)c2cccc(F)c2)cc1 -5.9%
O=C(Nc1ccccc1)c1ccccc1Oc1ccc(C(F)(F)F)cc1[N+](=O)[O-] 5.3%
CC(=O)NC(=S)Nc1cccc2ccc(C)nc12 -6.6%
Cc1ccc(Cn2cc(SCC(=O)Nc3nccs3)c3ccccc32)cc1 2.5%
CCOc1ccc(NC(=O)CN(C)S(=O)(=O)c2ccc3c(c2)CCC(=O)N3)cc1 -0.4%
COc1ccccc1N1CCN(C(=O)NC23CC4CC(CC(C4)C2)C3)CC1 6.5%
COc1ccc(-c2csc(Nc3ccc(S(=O)(=O)Nc4cc(C)on4)cc3)n2)cc1 5.4%
CCc1nc(N2CCN(C(=O)c3ccco3)CC2)c2c3c(sc2n1)CCCC3 7.3%
CC(C)c1ccc(C2CC(=O)c3cnc(NC(=O)c4ccco4)nc3C2)cc1 (stereo not drawn) 6.3%
CCCCNC(=O)N1c2ccccc2CC1C (stereo not drawn) 7.4%
NC(=O)c1sc2nnc(-c3ccccc3)c(-c3ccccc3)c2c1N 21.8%
CCOC(=O)N1CCN(C(=O)CS(=O)Cc2nc(-c3cccc(C)c3)oc2C)CC1 (stereo not drawn) -4.3%
CC(=O)N1CCc2cc(Br)cc(S(=O)(=O)NCCN3CCCCC3C)c21 (stereo not drawn) 10.5%
Cc1cc(NC(=O)c2ccc([N+](=O)[O-])cc2)n(CCC#N)n1 4.7%
CC1(C)CC(=O)C=C(NCC2CCCO2)C1 (stereo not drawn) 3.1%
CC1CN(S(=O)(=O)c2ccc(NC(=O)CCN3C(=O)c4ccccc4C3=O)cc2)CC(C)O1 (stereo not drawn) 4.4%
O=C(O)c1cc(NS(=O)(=O)c2ccc(N3CCCCC3)c([N+](=O)[O-])c2)cc(C(=O)O)c1 5%
O=C(Nc1ccc2c(c1)OCCO2)NC1(C(F)(F)F)Oc2ccccc2O1 -14.5%
CCc1nnc(NS(=O)(=O)c2ccc(NC(=O)Nc3ccc(OC)cc3)cc2)s1 -0.7%
C=C(c1ccc(OC)cc1)c1ccc(OC)cc1 -8%
COc1cc(NS(=O)(=O)c2ccc(Nc3nc(-c4cccc([N+](=O)[O-])c4)cs3)cc2)nc(OC)n1 0.2%
COc1ccc(CCN2C(=O)c3[nH]nc(-c4ccccc4O)c3C2c2cccc(Cl)c2)cc1 (stereo not drawn) 4.8%
Oc1ccccc1/C=N/n1cnnc1 -8.4%
C/C=C(\C)C(=O)N1CC2(CC(c3cccc(NC(=O)COc4ccc(Cl)cc4)c3)=NO2)C[C@@H]1C(N)=O (stereo partly drawn) -0.1%
CC(=O)NS(=O)(=O)c1ccc(NC(=O)C(Sc2ccccc2)c2ccccc2)cc1 (stereo not drawn) 8%
c1ccc(-c2nc(-n3ccnc3)nc(-n3ccnc3)n2)cc1 4.8%
COc1cc(/C=N/NC(=O)C2CC(=O)N(c3ccc(C)cc3)C2)cc(OC)c1OC (stereo not drawn) 6.8%
COc1ccc([N+](=O)[O-])cc1N(CC(=O)NCCC1=CCCCC1)S(C)(=O)=O 0.4%
CC(=O)c1ccc(NC(=O)CCc2c(C)nn(-c3ccc(N4CCOCC4)nn3)c2C)cc1 4.4%
CCCCOc1ccc(-c2nnn(CC(=O)NCCc3c[nH]c4ccccc34)n2)cc1 4%
Cc1ccc(-n2c(C)csc2=N)cc1 6.4%
CC(C)(C)n1nnnc1C(c1cccnc1)N(Cc1ccccc1)Cc1cccs1 (stereo not drawn) 59.7%
Cc1ccc(S(=O)(=O)N(CCCO)CC(O)CON=C2c3ccccc3-c3ccccc32)cc1 (stereo not drawn) 4%
CN1CCN(C(=S)SCC(=O)N2CCCc3ccccc32)CC1 23.2%
COc1ccc(C(CCN)c2ccc3c(c2)OCO3)cc1 (stereo not drawn) 12.6%
COc1cc(/C=C(/NC(=O)c2ccccc2)C(=O)N2CCOCC2)c([N+](=O)[O-])cc1OC 13.2%
CC(C)C[C@H](NC(=O)c1[nH]cnc1C(=O)Nc1ccc(CNC(=O)OC(C)(C)C)cc1)C(=O)OCc1ccccc1 7%
CCOc1ccc2oc(C(=O)NCC(C)(C)CN(C)C)c(C)c2c1 13%
C=CCOc1ccc(/C=N/NC(=O)CN2CCOCC2)cc1OCC -14.5%
CC1Cn2c(nc(=O)c3c2NCN(CCc2ccccc2)C3)S1 (stereo not drawn) 3.9%
CCCCNC(=O)CN1C(=O)C(CC)Oc2ccc(Cl)cc21 (stereo not drawn) 2.3%
CC(C)CC(=O)Nc1ccccc1Oc1ccccc1 -0.5%
Cc1cc2c(cc1S(=O)(=O)Nc1ccc(F)cc1)n(C)c(=O)c(=O)n2C 9.6%
Cc1cc(C)c(C)c(Oc2ncnc(N)c2[N+](=O)[O-])c1 0.6%
CSc1ccc(CN(C)C(=O)c2cc(=O)c3ccccc3o2)cc1 -0.8%
CCN1CCCC1CN(Cc1cc2cc(OC)ccc2[nH]c1=O)C(=O)NCc1ccccc1 (stereo not drawn) 11.3%
Clc1ccc(C(c2ccccc2)N2CCNCC2)cc1 (stereo not drawn) 20%
Oc1ccc(/C=N/Nc2nc(-c3cccnc3)nc3ccccc23)c(O)c1 1.9%
O=C(/C=C/c1cccc(Br)c1)NCC1CCCCC1 -3.3%
C1CCC(C23CC4CC(CC(C4)C2)C3)NC1 (stereo not drawn) -4.6%
C=CCn1c(CCc2ccccc2)nnc1SCC(N)=O 1.8%
COCc1nnc(NC(=O)C2CC(=O)N(C3CCCC3)C2)s1 (stereo not drawn) 8.2%
Nn1c(CSc2nc3ccccc3o2)nnc1CSc1nc2ccccc2o1 2.1%
Cc1ccc(-c2ccc(/C=C3\SC(N4CCOCC4)=NC3=O)o2)cc1 16.2%
